The text below walks through data of PubChem BioAssay (NCI).

The structures appear in SMILES notation. This is part of a sample that, as a whole, favours compounds with a hit. Of some 83,000 tested, about 20% had one in any assay.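 Interpretation: 100, growth as untreated; towards 0, rising growth inhibition; 0, no net growth; 0 to -100, cell death. Compounds scoring below 10 were considered active.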 Values without a mark were called inactive. Active and inactive are the calls of the source.

Common to all, as to assay: NCI-60 one-dose screen, 48 h (100 = growth as untreated, 0 = no growth, -100 = all killed)
Holding throughout (details): 10 µM unless noted

Experiment [1] concerns NCI-H23 lung.
The subject of experiment [2] is NCI-H226 lung.
Experiment [3] relates to NCI-H322M lung.
The test system of experiment [4] is HOP-62 NSCLC.
The test system of experiment [5] is NCI-H460 lung.
The subject of experiment [6] is HOP-92 NSCLC.
In experiment [7] the test system is NCI-H522 lung.
Experiment [8] concerns 786-0 renal.
Experiment [9] has as its system COLO 205 colon.
Experiment [10] has as its system A549/ATCC NSCLC.

Turning to `COc1ccc2c(c1)c(CC(=O)O)c(C)n2C(=O)c1ccc(Cl)cc1`, the growth was 92.5% in [1]; 94.8% in experiment [2]; 89.7% in experiment [3]; 100% in experiment [4]; 101% in experiment [5]; 82.8% in experiment [6]. Also, the figures for the growth in experiment [7], in experiment [8] and in experiment [9] were 97.5%, 77.4% and 128%, respectively.

For `CCOC(=O)NC(/C=C/c1ccccc1)NC(=O)OCC`, the growth is 102% in [1]; 102% in experiment [2]; 104% in [3]; 100% in experiment [4]; 108% in experiment [5]; 108% in [6]. In addition, the growth in [7] is 100%; in experiment [8] it was 103%; in experiment [9], 112%.

In the case of `O=C(CBr)c1ccc(OC(=O)c2ccccc2)cc1`, the growth in experiment [1] was 101%; in [2] it was 113%; in experiment [3], 134%; in experiment [4], 99.9%; in experiment [5], 104%; in experiment [6], 88%. The growth in [10] is 100%; in experiment [9], 109%.

Consider `COc1ccc2nc3cc(Cl)ccc3c(NCCCCCN3CCCCC3)c2c1`, for which the growth was -49.1% (active) in experiment [1]; -39.8% (active) in experiment [2]; -34% (active) in experiment [3]; -31.6% (active) in [4]; -62.9% (active) in experiment [5]; -56.4% (active) in [6]. Besides, the growth in [7] is -71.6% (active); in [8] it was -73.4% (active); in experiment [9], -89.4% (active).

For the compound `CC/C(=C(/CC)c1ccc(O)cc1)c1ccc(O)cc1`, the growth in experiment [1] was 75.8%; in experiment [2], 82.7%; in experiment [3], 77.6%; in experiment [4], 70.8%; in [5], 85.6%; in experiment [6], 58.1%. Moreover, the growth in experiment [7] was 61%; in experiment [8], 80%; in [9], 97.6%.

Take `c1ccc2sc(SSN3CC4CCC(CC4)C3)nc2c1`: the growth in [1] was 107%; in [2] it was 100%; in experiment [3], 96%; in experiment [4], 119%; in [5], 115%; in experiment [6], 110%. In addition, the growth in experiment [7] is 28.9%; in [8], 129%; in experiment [9] it was 128%.

As to `CCC(=O)c1cc([N+](=O)[O-])c(Br)s1`, the growth in [1] was 93.4%; in experiment [2] it was 99.1%; in experiment [3], 101%; in experiment [4], 101%; in [5], 108%; in experiment [6], 89.1%. The results for the growth in [8] and in [9] were 109% and 11.5%, respectively.

For `O=[N+]([O-])c1cc(-c2ccccc2)c(O)c([N+](=O)[O-])c1`, the growth in [1] was 83.7%; in experiment [2], 82.5%; in experiment [3] it was 126%; in experiment [4], 92.5%; in [5] it was 65.9%; in experiment [6], 3.74% (active). Also, the growth in experiment [10] is 86.8%; in experiment [9], 106%.

Regarding `CC(C)=CCCC(C)C1=C(O)C(=O)C(C)=CC1=O` (stereo not given), the growth in experiment [1] was 97%; in [2], 94.8%; in [3], 112%; in [4], 125%; in experiment [5], 124%; in [7], -55.5% (active). Also, the growth in experiment [10] was 110%; in experiment [8] it was 93.2%; in experiment [9], 50.3%.

As to `Cc1cc(C(=O)c2ccc(Cl)cc2)ccc1O`, the growth was 102% in experiment [1]; 90.1% in [2]; 103% in [3]; 85.7% in [4]; 106% in experiment [5]; 72.5% in experiment [7]. For the same compound, the growth in experiment [10] is 91.8%; in [8] it was 79.7%; in experiment [9], 122%.

With `Oc1ccc2ccccc2c1N=Nc1nccs1`, the growth in [1] was 40%; in [2] it was -0.189% (active); in [3] it was 15.7%; in experiment [4], 20.2%; in [5], 10.2%; in experiment [7], 178%. In addition, the values for the growth in experiment [10], in experiment [8] and in [9] were 43.6%, -40.2% (active) and 21.4%, respectively.

As to `CN(C)c1ccc(/C=C/c2ccnc3ccccc23)cc1`, the growth in experiment [1] was 58.6%; in experiment [2], 23.5%; in experiment [3] it was 97.3%; in experiment [4], 61.8%; in experiment [5] it was 21.7%; in experiment [7] it was -24% (active). Besides, the growth in experiment [10] was 24.7%; in experiment [8], 54.7%; in experiment [9], 40.6%.

In the case of `O=C(/C=C/C(Cl)(Cl)Cl)Nc1ccc(Cl)cc1`, the growth in experiment [1] is 81.5%; in experiment [2], 106%; in experiment [3], 126%; in experiment [4], 125%; in experiment [5], 115%; in [7], -51.6% (active). Also, the growth is 103% in [10], 109% in experiment [8] and 98.6% in experiment [9].

`C=C(C(N)=O)C(N)C(=O)O` (stereo not given): the growth in experiment [1] is 110%; in experiment [2], 112%; in experiment [3] it was 100%; in experiment [4], 110%; in [5] it was 108%; in experiment [7], 100%. For the same compound, the growth was 107% in experiment [10] and 92.8% in [8].

As to `Cc1c(O)ccc(SC#N)c1C`, the growth in [1] is 98%; in [2] it was 109%; in experiment [3] it was 117%; in [4], 100%; in experiment [5], 99.5%; in [6], 92.2%. In addition, the growth in experiment [10] was 108%; in experiment [9], 96.9%.
